In PubChem BioAssay (NCATS) one finds Potency data, which are given here for 11 compounds.

Assay [1] can be described thus: Quantitative High-Throughput drug screen in 47 multiple myeloma cell lines against the NCATS MIPE library collection: Karpas620_DSMZ cell viability assay (AID 1918959). Also: nearly all actives have a fitted effect of over 30% in size. The gist of the method: (§1)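 CellTiter-Glo luminescence (ATP) after 48 h compound exposure, 37C/5% CO2; 500 cells/well; MIPE 4.0 approved/investigational drugs pinned in; DMSO = 100%, media only = 0% viability.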

Assay [2] can be described thus: Quantitative High-Throughput drug screen in 47 multiple myeloma cell lines against the NCATS MIPE library collection: Karpas417_ECACC cell viability assay (AID 1918961). The following applies: Karpas417 myeloma viability, CellTiter-Glo ATP luminescence, 48 h; viability (% of DMSO): at 45.8 µM (top of the series). The gist of the method: (§2)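 Myeloma cells (500 per well) were exposed to MIPE 4.0 compounds by pin transfer and incubated 48 hours at 37C, 5% CO2. Viability was read as ATP by CellTiter-Glo luminescence, normalised to DMSO (100%) and media-only (0%) wells.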

Assay [3] can be described thus: Quantitative High-Throughput drug screen in 47 multiple myeloma cell lines against the NCATS MIPE library collection: KHM11_PLB cell viability assay (AID 1918962). Also: nearly all actives have a fitted effect of over 35% in size. The gist of the method:
as §1

Assay [4] is described as follows: Quantitative High-Throughput drug screen in 47 multiple myeloma cell lines against the NCATS MIPE library collection: JIM1_ECACC cell viability assay (AID 1918964). The gist of the method:
(§3)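 Primary qHTS used for cherry-picking: cells at 500/well, library compounds for 48 h (37C, 5% CO2), luminescent ATP assay.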

The nature of assay [5]: Quantitative High-Throughput drug screen in 47 multiple myeloma cell lines against the NCATS MIPE library collection: INA6_PLB cell viability assay (AID 1918965; also: nearly all actives have a fitted effect of over 55% in size). The gist of the method: as §2
Assay [6] in a line: Quantitative High-Throughput drug screen in 47 multiple myeloma cell lines against the NCATS MIPE library collection: JJN3_DSMZ cell viability assay (AID 1918966; also: nearly all actives have a fitted effect of over 50% in size). The essentials:
as §3

Assay [7] can be described thus: Quantitative High-Throughput drug screen in 47 multiple myeloma cell lines against the NCATS MIPE library collection: H1112_PLB cell viability assay (AID 1918967; also: nearly all actives have a fitted effect of over 30% in size). The essentials:
as §3

Assay [8] can be described thus: Quantitative High-Throughput drug screen in 47 multiple myeloma cell lines against the NCATS MIPE library collection: KMS27_JCRB cell viability assay (AID 1918970). Also: nearly all actives have a fitted effect of over 30% in size. The following applies: KMS27 myeloma cells, CellTiter-Glo ATP viability, 48 h; viability (% of DMSO): at 45.8 µM (top of the series). The gist of the method:
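Viability inhibition screen, 48 h compound exposure, luminescent ATP read-out.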

Assay [9] in a line: Quantitative High-Throughput drug screen in 47 multiple myeloma cell lines against the NCATS MIPE library collection: KMS12BM_JCRB cell viability assay (AID 1918971). Also: nearly all actives have a fitted effect of over 35% in size. The gist of the method: (§4)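 qHTS of the MIPE 4.0 collection: 500 myeloma cells/well, 48 h drug exposure at 37C in 5% CO2, then CellTiter-Glo for 5 min at room temperature before luminescence reading.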
Assay [10] can be described thus: Quantitative High-Throughput drug screen in 47 multiple myeloma cell lines against the NCATS MIPE library collection: KMS12PE_JCRB cell viability assay (AID 1918972). Also: nearly all actives have a fitted effect of over 30% in size. The gist of the method:
as §2

Assay [11] can be described thus: Quantitative High-Throughput drug screen in 47 multiple myeloma cell lines against the NCATS MIPE library collection: KMS21BM_JCRB cell viability assay (AID 1918974). To be noted: ATP luminescence, 48 h; viability: at 45.8 µM (top of the series). The gist of the method:
as §3

Assay [12] can be described thus: Quantitative High-Throughput drug screen in 47 multiple myeloma cell lines against the NCATS MIPE library collection: KMS26_JCRB cell viability assay (AID 1918975). Also: nearly all actives have a fitted effect of over 45% in size. The essentials:
as §4

A short description of assay [13]: Quantitative High-Throughput drug screen in 47 multiple myeloma cell lines against the NCATS MIPE library collection: MMM1_PLB cell viability assay (AID 1918976). Also: nearly all actives have a fitted effect of over 35% in size. The essentials:
(§5)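 Myeloma cells (500/well) treated with MIPE 4.0 compounds for 48 h at 37 °C, 5% CO2. Viability read as ATP via CellTiter-Glo luminescence after 5 min at RT; DMSO-only wells = 100%, media-only = 0% viability.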

A short description of assay [14]: Quantitative High-Throughput drug screen in 47 multiple myeloma cell lines against the NCATS MIPE library collection: MOLP8_DSMZ cell viability assay (AID 1918977). Also: nearly all actives have a fitted effect of over 45% in size. The essentials:
as §5

Assay [15] is described as follows: Quantitative High-Throughput drug screen in 47 multiple myeloma cell lines against the NCATS MIPE library collection: NCIH929_DSMZ cell viability assay (AID 1918978). Also: nearly all actives have a fitted effect of over 35% in size. The gist of the method: as §5
The nature of assay [16]: Quantitative High-Throughput drug screen in 47 multiple myeloma cell lines against the NCATS MIPE library collection: OCIMY1_PLB cell viability assay (AID 1918979). Also: nearly all actives have a fitted effect of over 35% in size. The gist of the method: as §5
A short description of assay [17]: Quantitative High-Throughput drug screen in 47 multiple myeloma cell lines against the NCATS MIPE library collection: JIM3_ECACC cell viability assay (AID 1918963; also: nearly all actives have a fitted effect of over 35% in size). The gist of the method:
as §1

A short description of assay [18]: Quantitative High-Throughput drug screen in 47 multiple myeloma cell lines against the NCATS MIPE library collection: Karpas25_ECACC cell viability assay (AID 1918968; also: nearly all actives have a fitted effect of over 35% in size). The essentials: as §3
Assay [19] in a line: Quantitative High-Throughput drug screen in 47 multiple myeloma cell lines against the NCATS MIPE library collection: KMM1_JCRB cell viability assay (AID 1918960). Also: nearly all actives have a fitted effect of over 30% in size. The gist of the method:
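Here, 48 h treatment with MIPE 4.0 agents at 37 °C preceded an ATP luminescence read. Plating density was 500 cells per well.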

A short description of assay [20]: Quantitative High-Throughput drug screen in 47 multiple myeloma cell lines against the NCATS MIPE library collection: KMS20_JCRB cell viability assay (AID 1918973). Also: nearly all actives have a fitted effect of over 45% in size. The gist of the method:
as §3

Records with an inconclusive call do not appear. Activity calls are given as the source filed them. Calls follow the shape of the dose curve; as a rule, active = well fitted curve in the direction sought with a large enough effect; inconclusive = small, poorly fitted or top-dose-only effect, or another doubt; inactive = no such curve, though single readings can be large; an effect the other way counts as inactive or inconclusive. Residues, ends and D or L forms follow the SMILES beside them. *: point of attachment. Cbz = O=C(OCc1ccccc1)*
Potency is read from the fitted curve at half-maximal effect.

Turning to `CCNC(=O)Nc1ccc(-c2nc3c(c(N4CCOC[C@H]4C)n2)CCN(C2COC2)C3)cc1`, the Potency in [1] was 16600 nM (active); in assay [2], 83.3 nM (active); in [3] it was 469 nM (active); in assay [4], 132 nM (active); in [5] it was 2090 nM (active); in [6], 833 nM (active). The Potency is 590 nM (active) in assay [7]; 590 nM (active) in [8]; 1180 nM (active) in assay [9]; 5260 nM (active) in assay [10]; 2350 nM (active) in assay [11]; 1660 nM (active) in [12]. The Potency in assay [13] was 418 nM (active); in [14] it was 833 nM (active); in assay [15], 526 nM (active); in [16] it was 469 nM (active).
As to `CN[C@H]1[C@@H](O)[C@@H]2O[C@@H]3O[C@H](C)CC(=O)[C@]3(O)O[C@@H]2[C@@H](NC)[C@H]1O`, the Potency was 743 nM (active) in [1]; 8330 nM (active) in assay [3]; 5260 nM (active) in assay [17]; 662 nM (active) in assay [4]; 2960 nM (active) in [5]; 105 nM (active) in [6]. For the same compound, the Potency in assay [7] was 2640 nM (active); in assay [18], 74.3 nM (active); in assay [8], 332 nM (active); in [9], 9350 nM (active); in assay [10] it was 833 nM (active); in [11] it was 418 nM (active). The Potency in [12] was 1660 nM (active); in assay [13] it was 1660 nM (active); in assay [14], 11800 nM (active); in [16], 8330 nM (active).
Take `CCN(CC)CCCCNc1ncc2c(n1)N(C)C(=O)N(c1c(Cl)c(OC)cc(OC)c1Cl)C2`: the Potency result in assay [1], in assay [19], in assay [4], in assay [10] and in assay [15] was “inactive” each time. Besides, the Potency in [5] was 11800 nM (active); in assay [7], 16600 nM (active); in [18], 16600 nM (active); in assay [13], 9350 nM (active).
Regarding `COc1ccc([C@@H]2CNC(=O)C2)cc1OC1CCCC1`, the Potency entry in assay [1], in assay [2], in assay [9] and in assay [16] was “inactive” in each case. Also, the Potency in assay [5] was 9350 nM (active); in assay [7], 2960 nM (active); in [18], 3320 nM (active); in assay [8] it was 26400 nM (active); in assay [20], 3720 nM (active); in assay [15], 4180 nM (active).
For the compound `O=C1NC(=O)C(=Cc2ccc3nccc(-c4ccncc4)c3c2)S1`, the Potency in assay [1] was 296 nM (active); in [19], 132 nM (active); in assay [4], 29.6 nM (active); in assay [5], 148 nM (active); in assay [6], 93.5 nM (active); in [18], 29.6 nM (active). Moreover, the Potency in [8] was 29.6 nM (active); in assay [9], 332 nM (active); in [10] it was 332 nM (active); in assay [20], 93.5 nM (active); in [11], 166 nM (active); in [12], 187 nM (active). The Potency in [13] was 235 nM (active); in assay [14], 166 nM (active); in assay [15], 29.6 nM (active).
For `CN(N=O)C(=O)N[C@H]1C(O)OC(CO)[C@@H](O)[C@H]1O` (stereo not given in full), the Potency entry in assay [1], in [19], in assay [7], in assay [18], in assay [20] and in assay [14] was “inactive” throughout. For the same compound, the Potency entry in [15] is “inactive”.
Take `CC(C)C[C@@H](C=O)NC(=O)[C@H](CC(C)C)NC(=O)[C@H](CC(C)C)NC(=O)OCc1ccccc1` (Cbz-Leu-Leu-Leu-aldehyde): the Potency in [1] was 148 nM (active); in assay [3], 187 nM (active); in assay [17], 526 nM (active); in [4], 209 nM (active); in [5], 148 nM (active); in [6], 469 nM (active). Also, the Potency in assay [18] was 235 nM (active); in [8], 166 nM (active); in assay [9], 469 nM (active); in [10], 105 nM (active); in [20] it was 526 nM (active); in [12], 590 nM (active). Also, the Potency in assay [13] is 2350 nM (active); in assay [14], 469 nM (active); in assay [15], 118 nM (active).
Consider `CCn1c(=O)c2c(nc(C=Cc3ccc(OC)c(OC)c3)n2C)n(CC)c1=O`, for which the Potency entry in assay [1], in [2], in [6], in assay [7], in assay [18] and in assay [9] was “inactive” throughout. In addition, the Potency result in assay [12], in [14], in [15] and in [16] was “inactive” each time. Moreover, the values for the Potency in assay [8] and in [10] were 11800 nM (active) and 20900 nM (active), respectively.
Consider `CC(=O)ON=C1C(c2c(O)[nH]c3cc(Br)ccc23)=Nc2ccccc21`, for which the Potency was 4690 nM (active) in assay [1]; 5260 nM (active) in [2]; 13200 nM (active) in [3]; 2960 nM (active) in assay [17]; 3720 nM (active) in assay [4]; 935 nM (active) in [5]. Also, the Potency is 20900 nM (active) in assay [6]; 6620 nM (active) in assay [8]; 14800 nM (active) in [9]; 1480 nM (active) in assay [10]; 20900 nM (active) in [13]; 13200 nM (active) in assay [14]. The figures for the Potency in [15] and in assay [16] were 2090 nM (active) and 26400 nM (active), respectively.
For the compound `C[C@H](NC(=O)[C@@H](O)c1cc(F)cc(F)c1)C(=O)N[C@@H]1C(=O)N(C)c2ccccc2-c2ccccc21`, the Potency entry in [1], in assay [19], in [5], in [6], in assay [18] and in assay [10] was “inactive” each time. Moreover, the Potency entry in assay [20], in [12], in [14] and in assay [16] was “inactive” in each case. In addition, the Potency in assay [7] was 14800 nM (active).
Take `CCCNC(=O)[C@H]1O[C@H]1C(=O)N[C@H](C(=O)N1CCC[C@@H]1C(=O)OC)C(C)CC` (stereo not given in full): the Potency is 5900 nM (active) in assay [1]; 2960 nM (active) in assay [2]; 33200 nM (active) in assay [3]; 16600 nM (active) in assay [17]; 16600 nM (active) in assay [5]; 2960 nM (active) in [6]. Further, the Potency in [18] is 14800 nM (active); in assay [8], 5900 nM (active); in assay [9], 5260 nM (active); in assay [10] it was 6620 nM (active); in assay [12] it was 11800 nM (active); in assay [13] it was 16600 nM (active). In addition, the Potency is 2640 nM (active) in [14], 4690 nM (active) in [15] and 5900 nM (active) in assay [16].
